Assay outcomes deposited in PubChem BioAssay by Johns Hopkins Ion Channel Center.
ANO1 activ: mouse TMEM16A channel activation, primary screen | Q8BHY3 | HEK293 TMEM16A/YFP-H148Q/I152L, iodide quench fluorescence; hits give low values | B-score at 10 µM | 340,000 compounds, 0.3% hits | AID 623877;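 active = fluorescence-ratio B-score plate-corrected deviation score at least 3 library SD below zero, with starting fluorescence score within 5 deviations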;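 also: channel opened by trigger with iodide after compound preincubation; score built on the fluorescence ratio of max minus min over baseline; more negative score means more quench and so TMEM16A activation or potentiation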
CHT inh: human CHT choline transport inhibition. Q9GZV3. CHT-expressing cells, membrane potential dye, choline response; hits give low values. 310,000 compounds, 0.86% hits. B-score at 10 µM;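 active = B-score over 3 SD under the library average, and starting fluorescence ratio not unusually high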;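 also: choline stimulus applied at its EC90 after an EC20 pre-addition; B-score computed on integrated fluorescence ratio after choline addition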
CHT allo act: allosteric activators of human choline transporter CHT; B-score at 10 µM; Q9GZV3; CHT-expressing cells, membrane potential dye, choline EC20; hits give high values; LV-AA mutant CHT in HEK293 cells; AID 488977; 310,000 compounds, 0.49% hits;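 active = initial fluorescence not abnormally high and integrated response B-score, plate-corrected, over 3 SD above library mean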
TMEM16A inh: mouse TMEM16A channel inhibition, primary screen. AID 588511. Q8BHY3. 310,000 compounds, 1.2% hits. HEK293 TMEM16A/YFP iodide influx fluorescence, ionomycin. normalized B-score (activity score, 25-100; higher = stronger inhibition) at 10 µM;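 active = ratio plate-corrected score three or more library SD toward inhibition, starting fluorescence score within five deviations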;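 also: score derived from kinetic fluorescence span divided by baseline fluorescence per well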
Each line names hits and unclear results; the compound was inactive in the other large screens. Sampled rows, rich in hits. Any-hit rate of the full collection: about 2.4%.

Cc1cccc(Oc2coc3cc(OC(=O)c4cc5ccccc5oc4=O)ccc3c2=O)c1	none
COc1ccc(C(=O)NC(=S)Nc2cccnc2)cc1Cl	none
On1c2c(c3c4nonc4ccc31)CCCC2	CHT inh -10.8, TMEM16A inh 100 (no result: ANO1 activ)
COc1cc(C(=O)Nc2scc(-c3ccc(Br)cc3)c2C(=O)O)cc(OC)c1OC	TMEM16A inh 100
CCCCc1ccc(NC(=S)Nc2ccc(Cl)c(S(=O)(=O)N(C)C)c2)cc1	TMEM16A inh 100
CCC(C)(C)C1CCC2(CC1)NC(CO)(CO)CO2 (stereo not given)	ANO1 activ -4.9
COc1ccc2[nH]c3c(N4CCC(O)(c5cccc(C(F)(F)F)c5)CC4)ncnc3c2c1	TMEM16A inh 100
COC(=O)CNC(c1ccccc1)c1cc(Br)ccc1N (stereo not given)	none
O=[N+]([O-])c1cc(S(=O)(=O)N2CCCCCC2)ccc1F	ANO1 activ -6.59
COc1cc(SC#N)ccc1N=Cc1c(C)[nH]n(-c2ccc(C)c(C)c2)c1=O	ANO1 activ -12.5
Cc1oc(-c2ccccc2Cl)nc1CS(=O)(=O)CC(=O)N1CCOCC1	none
O=C(N[C@@H](Cc1c[nH]c2ccccc12)C(=O)O)c1ccc(Cl)cc1	none
CCC(Sc1nc2cc(OC)c(OC)cc2c(=O)n1Cc1ccco1)C(=O)NCCOC (stereo not given)	none
C#CCOCCOCCOCCNc1nc(N2CCN(C(=O)CCCCCCCCCCNC(=O)Cn3cc(CCCCCN)nn3)CC2)nc(N2CCN(C(=O)CCCCCCCCCCNC(=O)[C@H]([C@@H](C)CC)n3cc(CCCCN=C(N)N)nn3)CC2)n1	ANO1 activ -20.8
Oc1c(C=Nc2ccccc2Cl)[nH]c2ccccc12	ANO1 activ -8.7
CC(C)Cc1ccc(CN2CCCC(NC(=O)c3cnc4ccccn4c3=O)C2)cc1 (stereo not given)	TMEM16A inh 25
CCN1CCN(c2nc3c(c(=O)n(C)c(=O)n3C)n2CCSc2nccc(C)n2)CC1	CHT inh -7.5
CC1(c2ccc3c(c2)OCCO3)NC(=O)N(CC(=O)c2ccc[nH]2)C1=O (stereo not given)	none (no result: CHT inh, CHT allo act, TMEM16A inh)
O=C1/C(=C/c2ccc(Br)cc2)Oc2cc(O)ccc21	TMEM16A inh 100
COCCNC(=O)Cn1ncc2ccsc2c1=O	ANO1 activ -11.2
CC1CCN(c2nc(-c3ccncc3)nc3ccccc23)CC1	none
COc1ccc(C2C(C(=O)c3ccc(C)o3)=C(O)C(=O)N2Cc2cccnc2)cc1OC (stereo not given)	none
Cc1ccc([C@@H]2CC=C(C(=O)O)[C@H](c3ccccc3F)N2S(=O)(=O)c2ccc(C)cc2)cc1	ANO1 activ -23.9
CC(=O)NC1=NC(=O)/C(=C/c2cc(C)n(-c3cccc(C(=O)O)c3)c2C)S1	ANO1 activ -6.38 (no result: CHT inh, CHT allo act, TMEM16A inh)
CNc1nc(SCC(=O)Nc2ccc(Cl)c(Cl)c2)nc(N2CCOCC2)n1	none
CCc1sc(C(=O)NCc2ccco2)cc1Br	none
CS(=O)(=O)Nc1ccc(C(=O)Nc2ccc3c(c2)OCO3)cc1	ANO1 activ -10.2
CCOc1ccc(Cn2c3ccc(OC)cc3c3nc4ccccc4nc32)cc1OC	none
CCOC(=O)CSc1cc(CS(C)(=O)=O)nc(-c2ccccn2)n1	ANO1 activ -6.65
CCCOc1ccc(N2C(=O)CC(SC(=NCC)Nc3cccc(F)c3)C2=O)cc1 (stereo not given)	none
CN(C)c1ccc(C(=O)OCc2ccc(Br)cc2)cc1	none
c1ccc(-c2nc(-c3ccccn3)no2)cc1	none
COc1ccc(S(=O)(=O)N2CCCCCC2)cc1C(=O)N(C)Cc1ccc(C(C)(C)C)cc1	TMEM16A inh 25
CCOC(=O)c1ccc(NC(=O)CSc2ccc(-c3ccncc3)nn2)cc1	none
Cc1csc2ncnc(N3CCN(C(=S)Nc4ccc(C(F)(F)F)cc4)CC3)c12	none
Cc1ccc(OCc2nnc(SCc3nc4ccccc4[nH]3)n2Cc2ccco2)cc1	TMEM16A inh 100
